# Calls of active or inactive are those of the source.
# How the values were obtained:
# [1] = test system: Human papillomavirus type 1a protein E7 (residues 44-93); test: HPV1a E7 fragment binders on microarrays, primary screen, biochemical, small-molecule microarray, residues 44-93, 635 nm fluorescence (AID 1108); settings: small-molecule microarray binding, fluorescence 635 nm; higher = more signal;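 note: E7 fragment applied at 1 µg/mL in TBST for 1 h at 4 C; score combines spot fluorescence with its signal to noise ratio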
# [2] = modulators of HCV replicon luciferase signal, primary screen, HCV replication inhibitor project, Huh7 cells, luciferase reporter (AID 1109); settings: 48 h, higher = more signal;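 note: huh7 hepatoma cells harbouring a luciferase neomycin HCV replicon reporter; luciferase luminescence as measure of HCV replicon replication; test concentration not given here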
# [3] = target: Left-right determination factor 2 (Homo sapiens) (UniProt O00292); test: LEFTY2 binders on small-molecule microarrays, primary screen, biochemical, small-molecule microarray, 635 nm fluorescence scan (AID 1110); settings: LEFTY2 binding, higher = more signal
# [4] = target: Calmodulin-1 (Homo sapiens) (UniProt P0DP23); test: CALM1 binders on microarrays, EGTA buffer, profiling panel, biochemical, small-molecule microarray, Cy5-labelled CALM1 (AID 1111); settings: Cy5-CALM1 binding fluorescence, higher = more signal;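 note: labelled calmodulin applied in Tris saline Tween buffer holding calcium plus EGTA and DTT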
# [5] = target: Calmodulin-1 (Homo sapiens) (UniProt P0DP23); test: calcium-bound CALM1 binders on microarrays, profiling panel, artefact control for SMM control-protein annotation, biochemical, small-molecule microarray, Cy5-labelled CALM1, plus calcium (AID 1112); settings: Cy5-CALM1 binding fluorescence, higher = more signal;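 note: score merges spot fluorescence with signal to noise from triplicate slides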
# [6] = small-molecule microarray binders of probe aWnt5a, primary screen, biochemical, biotinylated probe, 635/667 nm fluorescence (AID 1113); settings: higher = more signal;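 note: score merges 667 nm fluorescence intensity with signal-to-noise per printed feature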
# [7] = small-molecule microarray binders of probe aShh, primary screen, biochemical, biotinylated probe, 635/667 nm fluorescence (AID 1114); settings: higher = more signal;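 note: probe is biotin-labelled aShh protein from a stem cell growth factor screen; measures binding of labelled protein to compounds printed on the slide; score merges feature fluorescence at 667 nm with signal-to-noise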
# [8] = small-molecule microarray binders of probe aNog, primary screen, biochemical, biotinylated probe, 635/667 nm fluorescence (AID 1115); settings: higher = more signal;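 note: probe is biotinylated aNog protein used at 0.15 µg/mL for 1 h at 4 C; z-score combines 667 nm fluorescence of each spot with its signal to noise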
# [9] = target: Torsin-1A-interacting protein 1 (Homo sapiens) (UniProt Q5JTV8); test: LAP1 binders from COS7 cell lysate, primary screen, small-molecule microarray, 635/667 nm fluorescence (AID 1116); settings: COS7-hLAP1 lysate binding, 635 nm fluorescence, higher = more signal
# [10] = target: Alpha-bungarotoxin (Bungarus multicinctus) (UniProt P60615); test: alpha-bungarotoxin binders on microarray, profiling panel, artefact control for SMM control protein annotation, biochemical, small-molecule microarray, Alexa647 label, 635/667 nm fluorescence (AID 1117); settings: alpha-BTX-A647 binding fluorescence, higher = more signal
# Albumin (Bos taurus) = Albumin (Bos taurus) (UniProt P02769); test: bovine serum albumin binders on microarray, profiling panel, artefact control for SMM control protein annotation, biochemical, small-molecule microarray, Alexa647 label, 635/667 nm fluorescence (AID 1118); settings: BSA-A647 binding, fluorescence 635 nm, higher = more signal;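 note: score merges 667 nm emission intensity and signal-to-noise per printed compound spot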
# [11] = small-molecule microarray binders of probe aXIP, primary screen, biochemical, NeuroSMM set, 635/667 nm fluorescence (AID 1119); settings: higher = more signal, called active from +8 up or from −8 down;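 note: probe is the protein aXip251-270 applied at 1 µg/mL to compound-printed slides; binding of probe to printed compounds measured as 667 nm fluorescence plus signal to noise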
# [12] = small-molecule binders of probe aNOTCH3, primary screen, biochemical, small-molecule microarray, 635/667 nm fluorescence (AID 1120); settings: higher = more signal;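 note: probe is a biotin-tagged antibody raised against NOTCH3 rather than NOTCH3 protein; score merges spot fluorescence near 667 nm with spot signal to noise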
# [13] = small-molecule binders of probe aNOTCH2, primary screen, biochemical, small-molecule microarray, 635/667 nm fluorescence (AID 1121); settings: higher = more signal;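 note: score merges feature fluorescence read at 667 nm with its signal to noise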
# [14] = target: Carbonic anhydrase 2 (Homo sapiens) (UniProt P00918); test: CAII small-molecule binders, profiling panel, biochemical, small-molecule microarray, Alexa647-labelled CAII (AID 1122); settings: CAII-A647 binding fluorescence, higher = more signal
# [15] = COS7 lysate on small-molecule microarray, probe aHis, 635 nm (AID 1123); settings: COS7 cell lysate, fluorescence, higher = more signal;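 note: z-score combines 667nm fluorescence intensity with signal-to-noise per printed compound spot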
# [16] = compound binding in COS7 lysate, probe aLAP1, primary screen, cell lysate, small-molecule microarray (AID 1124); settings: probe aLAP1, fluorescence, higher = more signal;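 note: lysate comes from COS7 cells expressing LAP1 and is applied at 0.3 µg/mL; score merges spot fluorescence near 667 nm with signal-to-noise over triplicate slides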
# Sam68 (KHDRBS1) = test: Sam68 small-molecule binders, primary screen, biochemical, small-molecule microarray, 635 nm fluorescence (AID 1125); settings: small-molecule microarray binding, higher = more signal;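 note: score merges 667 nm channel intensity with signal to noise over triplicate slides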
# [17] = test system: Chordin-like protein 2 (CHRDL2); test: CHRDL2 small-molecule binders, primary screen, biochemical, small-molecule microarray, 635 nm fluorescence (AID 1126); settings: small-molecule microarray binding, fluorescence 635 nm; higher = more signal;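 note: printed compound slides probed with Chrdl2 protein at 4 µg/mL for 1 h at 4 C; score merges 667 nm emission intensity with signal to noise over three replicate slides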
# [18] = target: Concanavalin-A (Canavalia ensiformis) (UniProt P02866); test: ConA small-molecule binders, primary screen, artefact control for SMM control protein annotation, biochemical, small-molecule microarray, Alexa647 label, 635 nm (AID 1127); settings: ConA-A647 binding fluorescence, higher = more signal;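 note: z combines 667 nm emission intensity with signal-to-noise across three replicate slides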
# Sequence of Concanavalin-A (Canavalia ensiformis) (P02866 whole entry, looked up): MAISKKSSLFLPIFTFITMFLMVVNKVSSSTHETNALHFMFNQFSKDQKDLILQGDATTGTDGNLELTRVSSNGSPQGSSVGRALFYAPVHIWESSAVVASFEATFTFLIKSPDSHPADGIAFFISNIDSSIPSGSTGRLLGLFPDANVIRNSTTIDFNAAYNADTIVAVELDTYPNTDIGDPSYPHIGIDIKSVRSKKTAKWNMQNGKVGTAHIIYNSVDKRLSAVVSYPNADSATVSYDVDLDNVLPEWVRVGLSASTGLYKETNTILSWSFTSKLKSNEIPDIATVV
# Sequence of Left-right determination factor 2 (Homo sapiens) (O00292 whole entry, looked up): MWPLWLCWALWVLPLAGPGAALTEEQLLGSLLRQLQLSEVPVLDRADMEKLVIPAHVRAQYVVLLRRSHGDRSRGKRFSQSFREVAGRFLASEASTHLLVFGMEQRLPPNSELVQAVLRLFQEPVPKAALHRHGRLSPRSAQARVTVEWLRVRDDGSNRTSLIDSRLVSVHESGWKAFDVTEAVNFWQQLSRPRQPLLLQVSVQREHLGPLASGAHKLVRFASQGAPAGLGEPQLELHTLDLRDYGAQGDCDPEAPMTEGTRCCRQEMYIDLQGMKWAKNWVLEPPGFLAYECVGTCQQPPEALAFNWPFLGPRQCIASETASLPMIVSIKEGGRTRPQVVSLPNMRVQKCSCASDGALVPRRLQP
# Sequence of Albumin (Bos taurus) (P02769 whole entry, looked up): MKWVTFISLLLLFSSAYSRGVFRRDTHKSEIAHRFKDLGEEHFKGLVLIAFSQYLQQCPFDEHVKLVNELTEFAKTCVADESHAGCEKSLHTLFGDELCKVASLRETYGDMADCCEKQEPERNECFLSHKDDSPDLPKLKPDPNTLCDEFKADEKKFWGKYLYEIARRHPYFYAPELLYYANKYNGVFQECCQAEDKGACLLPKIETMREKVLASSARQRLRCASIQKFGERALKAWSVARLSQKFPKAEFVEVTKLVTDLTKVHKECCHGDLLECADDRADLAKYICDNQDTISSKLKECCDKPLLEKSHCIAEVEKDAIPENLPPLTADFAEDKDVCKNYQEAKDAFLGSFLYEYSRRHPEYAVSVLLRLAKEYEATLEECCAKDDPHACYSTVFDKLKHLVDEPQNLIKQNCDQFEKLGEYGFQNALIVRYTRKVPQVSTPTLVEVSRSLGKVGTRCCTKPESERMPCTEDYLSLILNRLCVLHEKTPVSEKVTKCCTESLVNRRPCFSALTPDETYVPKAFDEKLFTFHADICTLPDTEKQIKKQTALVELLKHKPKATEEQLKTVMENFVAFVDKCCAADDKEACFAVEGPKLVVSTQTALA
# Sequence of Torsin-1A-interacting protein 1 (Homo sapiens) (Q5JTV8 whole entry, looked up): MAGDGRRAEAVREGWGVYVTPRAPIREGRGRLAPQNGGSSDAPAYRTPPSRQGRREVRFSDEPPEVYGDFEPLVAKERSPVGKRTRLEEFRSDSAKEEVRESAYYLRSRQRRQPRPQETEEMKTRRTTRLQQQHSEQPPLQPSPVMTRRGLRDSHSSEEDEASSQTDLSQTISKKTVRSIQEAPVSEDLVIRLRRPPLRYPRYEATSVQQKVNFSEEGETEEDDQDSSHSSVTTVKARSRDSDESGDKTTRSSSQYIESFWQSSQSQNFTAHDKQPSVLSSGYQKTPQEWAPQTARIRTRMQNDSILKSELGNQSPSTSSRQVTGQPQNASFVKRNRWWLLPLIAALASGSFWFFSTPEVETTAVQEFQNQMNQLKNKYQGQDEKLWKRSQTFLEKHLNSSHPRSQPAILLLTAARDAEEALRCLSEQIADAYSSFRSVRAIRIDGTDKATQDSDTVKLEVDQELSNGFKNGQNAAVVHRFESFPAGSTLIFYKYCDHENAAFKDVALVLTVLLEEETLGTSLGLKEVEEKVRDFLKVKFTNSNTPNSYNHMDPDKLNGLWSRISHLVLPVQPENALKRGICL
# Sequence of Alpha-bungarotoxin (Bungarus multicinctus) (P60615 whole entry, looked up): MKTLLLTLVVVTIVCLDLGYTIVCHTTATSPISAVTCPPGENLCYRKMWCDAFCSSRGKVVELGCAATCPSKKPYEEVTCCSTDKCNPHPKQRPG
Compound,composite z-score [1],z-score [2],composite z-score [3],composite z-score [4],composite z-score [5],composite z-score [6],composite z-score [7],composite z-score [8],composite z-score [9],composite z-score [10],composite z-score (Albumin (Bos taurus)),composite Z-score [11],composite z-score [12],composite z-score [13],composite z-score [14],composite z-score [15],composite z-score [16],composite z-score (Sam68 (KHDRBS1)),composite z-score [17],composite z-score [18]
COc1ccc(C#Cc2ccc3c(c2)[C@]2(C(=O)N3)[C@H](C(=O)N3CCCCCCC3)[C@H]3C(=O)O[C@H](c4ccccc4)[C@H](c4ccccc4)N3[C@@H]2c2ccc(O)cc2)cc1,0.871,-0.764,0.536,1.51,0.426,0.19,0.162,2.3,2.85,1.22,0.796,4.74 (inactive),0.888,0.0488,0.594,2.9,1.25,1.3,0.573,0.977
Cc1ccccc1C(O)C1C=CC2C(=O)NC(=O)C2N1Nc1ccc(Cl)cc1Cl (stereo not given),-0.198,-0.595,-0.345,1.95,1.13,-0.0405,0.0796,0.879,1.56,0.0072,0.709,1.42 (inactive),-0.0653,-0.0453,0.558,2.4,1.1,0.965,0.291,0.814
CN(C)CCCC[C@@H]1NC(=O)[C@@H]2C[C@H](C(=O)O)[C@H](c3cccc(OCCO)c3)N2C1=O,-0.927,-0.282,-0.43,-0.832,-0.238,-0.0179,-0.0793,-0.375,-0.657,-0.676,0.0812,0.627 (inactive),-0.0914,-0.116,0.198,0.491,-0.0644,-0.936,0.217,0.567
COc1ccc(C(O)C2C=CC3C(=O)N(c4ccccc4)C(=O)C3N2Nc2ccccc2F)cc1 (stereo not given),0.726,-0.139,-0.591,0.528,0.062,-0.0991,0.0062,0.853,0.982,1.01,0.894,0.319 (inactive),0.154,0.12,0.399,1.69,1.14,1.2,-0.798,0.515
CCCCCCCCCCC(O)C1C=CC2C(=O)N(c3ccccc3)C(=O)C2N1Nc1ccccc1F (stereo not given),0.648,-0.211,-0.24,1.03,1.07,-0.0715,0.246,0.238,0.0092,0.533,0.524,-0.105 (inactive),-0.0242,-0.171,0.208,1.5,0.344,0.233,-1.13,0.17
CCN(CC)c1ccc(N2CC=CC34O[C@@H]5/C=C\CCC(C)OC(=O)C5[C@H]3C(=O)N(C(C)CO)[C@@H]4C2=O)cc1 (stereo not given in full),-0.344,0.0645,-0.292,-0.847,-1.66,-0.0346,-0.0709,-0.318,0.187,-1.04,-0.739,0.451 (inactive),-0.24,-0.148,0.42,-0.175,-0.165,-0.0199,0.142,-1.09

# Source: PubChem BioAssay
